In assay [1] the test system is Plasmodium falciparum Sir2 (PF13_0152, Sir2A). The experiment in a line: Plasmodium falciparum Sir2A binding compounds – biochemical, small-molecule microarray, 635 nm fluorescence, primary screen (AID 1098).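 Note: score merges spot fluorescence intensity with its signal-to-noise ratio.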 To be noted: fluorescence 635 nm, higher = more signal.
Assay [2] can be described thus: probe aDKK1 binding to arrayed compounds – biochemical, biotinylated probe, 635/667 nm fluorescence, primary screen (AID 1099).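 Note: score merges 667nm spot fluorescence with signal to noise across triplicate slides.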 The settings on record: small-molecule microarray, higher = more signal.
A short description of assay [3]: probe aCHRDL2 binding to arrayed compounds – biochemical, biotinylated probe, 635/667 nm fluorescence, primary screen (AID 1100). The settings on record: small-molecule microarray, higher = more signal.
Assay [4] is described as follows: change in splice reporter luminescence, either direction, cell-based, HEK293, spliceosome inhibition project, primary screen (AID 1101).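 Note: HEK293 cells carrying a splicing-competent luciferase reporter gene; test concentration not given here.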 The settings on record: HEK293 splicing luciferase reporter, 24 h, higher = more signal, called active from +8 up or from −8 down. In general terms: Reporter assays use an easily measured gene product as a stand-in for the process of interest.

Assay [5] addresses Fibroblast growth factor 10 (Homo sapiens) (UniProt O15520). Briefly: compounds binding fibroblast growth factor 10 – biochemical, small-molecule microarray, 635 nm fluorescence, primary screen (AID 1102). To be noted: FGF10 binding, fluorescence 635 nm, higher = more signal.
Assay [6] concerns glycogen synthase kinase-3 (GSK3A per assay name; protocol says GSK3B). Briefly: compounds binding glycogen synthase kinase-3 – biochemical, small-molecule microarray, 635 nm fluorescence, GSK3A, primary screen (AID 1103). Note: the record names both GSK3A and GSK3B. To be noted: fluorescence 635 nm, higher = more signal.
For assay [7], the target named is Epidermal growth factor receptor (Homo sapiens) (UniProt P00533). Briefly: compounds binding epidermal growth factor receptor – biochemical, small-molecule microarray, 635 nm fluorescence, primary screen (AID 1104).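 Note: score merges 667 nm emission intensity with spot signal to noise over triplicate slides.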 The settings on record: EGFR binding, higher = more signal.
Epidermal growth factor receptor (Homo sapiens), sequence (P00533 whole entry, looked up): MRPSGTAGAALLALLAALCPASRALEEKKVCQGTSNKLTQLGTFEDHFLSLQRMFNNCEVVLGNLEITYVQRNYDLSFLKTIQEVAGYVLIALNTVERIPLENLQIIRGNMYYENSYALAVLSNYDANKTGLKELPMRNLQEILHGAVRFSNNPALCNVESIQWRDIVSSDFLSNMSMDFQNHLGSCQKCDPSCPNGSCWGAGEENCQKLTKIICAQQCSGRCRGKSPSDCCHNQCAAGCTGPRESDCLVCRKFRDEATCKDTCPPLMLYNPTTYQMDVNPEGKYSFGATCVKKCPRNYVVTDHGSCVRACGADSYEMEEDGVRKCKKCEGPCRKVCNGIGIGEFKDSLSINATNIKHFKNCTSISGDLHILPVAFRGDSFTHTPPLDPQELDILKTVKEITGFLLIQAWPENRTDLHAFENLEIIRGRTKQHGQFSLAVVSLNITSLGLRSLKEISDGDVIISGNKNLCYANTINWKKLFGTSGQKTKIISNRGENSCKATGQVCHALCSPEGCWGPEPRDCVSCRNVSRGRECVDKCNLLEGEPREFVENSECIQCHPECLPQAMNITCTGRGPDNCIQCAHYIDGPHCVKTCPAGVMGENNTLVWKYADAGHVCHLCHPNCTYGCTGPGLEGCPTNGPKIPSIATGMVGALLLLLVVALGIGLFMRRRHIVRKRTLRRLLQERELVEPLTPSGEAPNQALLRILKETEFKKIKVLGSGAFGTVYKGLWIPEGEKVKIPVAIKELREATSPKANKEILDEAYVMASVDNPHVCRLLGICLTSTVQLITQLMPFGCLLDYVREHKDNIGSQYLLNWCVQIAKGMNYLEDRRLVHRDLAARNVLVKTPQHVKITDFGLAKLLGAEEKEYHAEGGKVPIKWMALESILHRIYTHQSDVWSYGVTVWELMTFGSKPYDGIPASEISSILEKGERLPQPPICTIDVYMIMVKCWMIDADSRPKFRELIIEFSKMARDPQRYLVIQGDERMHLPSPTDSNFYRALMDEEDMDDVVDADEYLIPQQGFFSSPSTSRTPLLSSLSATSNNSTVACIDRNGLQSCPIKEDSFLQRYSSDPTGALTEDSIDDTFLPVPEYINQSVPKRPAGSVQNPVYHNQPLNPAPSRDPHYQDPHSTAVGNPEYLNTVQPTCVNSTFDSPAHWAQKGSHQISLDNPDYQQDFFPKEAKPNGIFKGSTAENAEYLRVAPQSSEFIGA
Assay [8] concerns the target Follistatin-related protein 3 (Homo sapiens) (UniProt O95633). The experiment in a line: compounds binding follistatin-related protein 3 – biochemical, small-molecule microarray, 635 nm fluorescence, primary screen (AID 1105).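 Note: score merges emission near 667 nm and signal to noise per printed spot across three slides.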 To be noted: FSTL3 binding, higher = more signal.
Assay [9] addresses Dickkopf-related protein 1 (Homo sapiens) (UniProt O94907). The experiment in a line: small molecules binding DKK1 protein – biochemical, small-molecule microarray, 635 nm fluorescence scan, primary screen (AID 1106).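 Note: score merges emission near 667 nm with signal to noise over three replicate slides.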 The settings on record: higher = more signal.
In assay [10] the test system is Inhibin beta A chain (activin A). The experiment in a line: small molecules binding activin A – biochemical, small-molecule microarray, 635 nm fluorescence scan, primary screen (AID 1107).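 Note: mouse activin A protein probed at 4.33 µg/mL on printed slides; score merges bound-protein fluorescence near 667 nm with spot signal-to-noise.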 To be noted: INHBA, higher = more signal.
The test system of assay [11] is Human papillomavirus type 1a protein E7 (residues 44-93). The experiment in a line: small molecules binding HPV E7 44-93 – biochemical, small-molecule microarray, residues 44-93, 635 nm fluorescence, primary screen (AID 1108).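 Note: E7 fragment applied at 1 µg/mL in TBST for 1 h at 4 C; score combines spot fluorescence with its signal to noise ratio.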 The settings on record: fluorescence 635 nm, higher = more signal.
Assay [12] in a line: hepatitis C replication reporter changes, two-sided – Huh7 cells, luciferase reporter, HCV replication inhibitor project, primary screen (AID 1109).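 Note: huh7 hepatoma cells harbouring a luciferase neomycin HCV replicon reporter; luciferase luminescence as measure of HCV replicon replication; test concentration not given here.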 The settings on record: Huh7 HCV replicon luciferase reporter, 48 h; higher = more signal.
Assay [13] addresses Left-right determination factor 2 (Homo sapiens) (UniProt O00292). The experiment in a line: small molecules binding LEFTY2 protein – biochemical, small-molecule microarray, 635 nm fluorescence scan, primary screen (AID 1110). To be noted: higher = more signal.
The target in assay [14] is Calmodulin-1 (Homo sapiens) (UniProt P0DP23). The experiment in a line: small molecules binding calmodulin-1 with EGTA – biochemical, small-molecule microarray, Cy5-labelled CALM1, profiling panel (AID 1111).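 Note: labelled calmodulin applied in Tris saline Tween buffer holding calcium plus EGTA and DTT.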 The settings on record: Cy5-CALM1 binding fluorescence, higher = more signal.
For assay [15] the target is unchanged. The experiment in a line: small molecules binding Ca-loaded calmodulin-1 – biochemical, small-molecule microarray, Cy5-labelled CALM1, plus calcium, artefact control for SMM control-protein annotation, profiling panel (AID 1112).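 Note: score merges spot fluorescence with signal to noise from triplicate slides.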 To be noted: Cy5-CALM1 binding fluorescence, higher = more signal.
Assay [16] can be described thus: probe aWnt5a binding to arrayed compounds – biochemical, biotinylated probe, 635/667 nm fluorescence, primary screen (AID 1113).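 Note: score merges 667 nm fluorescence intensity with signal-to-noise per printed feature.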 To be noted: small-molecule microarray, higher = more signal.
Assay [17] can be described thus: probe aShh binding to arrayed compounds – biochemical, biotinylated probe, 635/667 nm fluorescence, primary screen (AID 1114).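 Note: probe is biotin-labelled aShh protein from a stem cell growth factor screen; measures binding of labelled protein to compounds printed on the slide; score merges feature fluorescence at 667 nm with signal-to-noise.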 To be noted: small-molecule microarray, higher = more signal.
Assay [18] can be described thus: probe aNog binding to arrayed compounds – biochemical, biotinylated probe, 635/667 nm fluorescence, primary screen (AID 1115).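 Note: probe is biotinylated aNog protein used at 0.15 µg/mL for 1 h at 4 C; z-score combines 667 nm fluorescence of each spot with its signal to noise.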 The settings on record: small-molecule microarray, higher = more signal.
For assay [19], the target named is Torsin-1A-interacting protein 1 (Homo sapiens) (UniProt Q5JTV8). Briefly: compound microarray binding of lysate hLAP1 – cell lysate, small-molecule microarray, COS7 lysate, 635/667 nm fluorescence, primary screen (AID 1116). The settings on record: 635 nm fluorescence, higher = more signal.
Torsin-1A-interacting protein 1 (Homo sapiens), sequence (Q5JTV8 whole entry, looked up): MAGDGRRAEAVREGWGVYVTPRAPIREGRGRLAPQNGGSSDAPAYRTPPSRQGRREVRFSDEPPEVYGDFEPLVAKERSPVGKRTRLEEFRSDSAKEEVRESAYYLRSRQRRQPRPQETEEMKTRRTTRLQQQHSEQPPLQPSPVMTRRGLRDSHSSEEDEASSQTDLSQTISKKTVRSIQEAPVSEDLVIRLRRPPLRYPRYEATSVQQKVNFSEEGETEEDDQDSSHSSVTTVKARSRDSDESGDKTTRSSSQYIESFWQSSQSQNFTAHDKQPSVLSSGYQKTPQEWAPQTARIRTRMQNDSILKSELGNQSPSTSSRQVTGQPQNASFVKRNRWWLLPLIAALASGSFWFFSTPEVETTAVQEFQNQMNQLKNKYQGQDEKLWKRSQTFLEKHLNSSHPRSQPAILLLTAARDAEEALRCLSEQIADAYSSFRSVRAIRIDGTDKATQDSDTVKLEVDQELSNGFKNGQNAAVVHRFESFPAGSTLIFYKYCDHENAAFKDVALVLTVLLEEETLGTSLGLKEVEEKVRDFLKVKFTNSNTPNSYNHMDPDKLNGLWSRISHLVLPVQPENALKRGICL
Assay [20] addresses Alpha-bungarotoxin (Bungarus multicinctus) (UniProt P60615). The experiment in a line: compounds binding labelled alpha-BTX control protein – biochemical, small-molecule microarray, Alexa647 label, 635/667 nm fluorescence, artefact control for SMM control protein annotation, profiling panel (AID 1117). To be noted: alpha-BTX-A647 binding fluorescence, higher = more signal.

Activity calls are given as the source filed them.

This passage reports composite z-score and z-score results from PubChem BioAssay.

Left-right determination factor 2 (Homo sapiens), sequence (O00292 whole entry, looked up): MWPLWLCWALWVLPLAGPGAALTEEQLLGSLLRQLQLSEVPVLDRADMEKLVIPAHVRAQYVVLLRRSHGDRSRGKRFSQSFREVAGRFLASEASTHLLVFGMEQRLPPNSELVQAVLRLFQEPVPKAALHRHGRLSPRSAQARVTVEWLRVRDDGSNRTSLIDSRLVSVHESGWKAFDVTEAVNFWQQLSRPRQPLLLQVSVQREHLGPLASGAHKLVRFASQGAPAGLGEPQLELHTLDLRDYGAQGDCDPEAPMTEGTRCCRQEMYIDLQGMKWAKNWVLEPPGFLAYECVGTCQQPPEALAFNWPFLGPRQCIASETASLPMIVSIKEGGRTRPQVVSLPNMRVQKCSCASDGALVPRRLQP
Alpha-bungarotoxin (Bungarus multicinctus), sequence (P60615 whole entry, looked up): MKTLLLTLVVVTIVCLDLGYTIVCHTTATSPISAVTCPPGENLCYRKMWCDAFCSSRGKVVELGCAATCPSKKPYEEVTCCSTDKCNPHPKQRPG
Follistatin-related protein 3 (Homo sapiens), sequence (O95633 whole entry, looked up): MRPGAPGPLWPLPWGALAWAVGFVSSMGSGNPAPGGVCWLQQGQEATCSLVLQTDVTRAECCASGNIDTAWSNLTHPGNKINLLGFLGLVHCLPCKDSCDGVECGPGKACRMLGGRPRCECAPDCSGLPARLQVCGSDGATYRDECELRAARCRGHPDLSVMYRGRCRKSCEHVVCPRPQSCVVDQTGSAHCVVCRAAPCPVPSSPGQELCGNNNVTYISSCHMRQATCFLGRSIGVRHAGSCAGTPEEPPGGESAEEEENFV
Dickkopf-related protein 1 (Homo sapiens), sequence (O94907 whole entry, looked up): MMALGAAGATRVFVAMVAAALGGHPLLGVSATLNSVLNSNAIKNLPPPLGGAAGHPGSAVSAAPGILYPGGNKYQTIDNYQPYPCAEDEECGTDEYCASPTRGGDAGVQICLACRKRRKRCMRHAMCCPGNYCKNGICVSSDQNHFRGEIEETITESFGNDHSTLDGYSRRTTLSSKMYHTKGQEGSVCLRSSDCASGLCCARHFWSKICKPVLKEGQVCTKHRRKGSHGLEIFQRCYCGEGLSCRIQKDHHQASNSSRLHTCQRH
Fibroblast growth factor 10 (Homo sapiens), sequence (O15520 whole entry, looked up): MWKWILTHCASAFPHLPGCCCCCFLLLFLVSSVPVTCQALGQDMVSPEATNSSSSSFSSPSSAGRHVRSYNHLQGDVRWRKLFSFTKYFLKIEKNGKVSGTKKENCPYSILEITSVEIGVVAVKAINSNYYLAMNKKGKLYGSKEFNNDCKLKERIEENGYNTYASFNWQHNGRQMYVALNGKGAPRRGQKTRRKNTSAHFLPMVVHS

On to `CC(C)[C@H]1NC(=O)[C@@]23C(=O)N[C@@H](Cc4ccccc4)C2[C@H](C)[C@@]2(C)O[C@H]2C3/C=C/CCC/C=C/CNC(=O)[C@H](Cc2ccccc2)NC1=O` (stereo not given in full), for which the composite z-score in [1] was 1.39; in [2] it was -0.339; in assay [3], -0.32; in assay [5], 0.106; in assay [6] it was 0.291; in assay [7], -0.023. For the same compound, the composite z-score is 0.0435 in assay [8]; 0.147 in assay [9]; 0.943 in assay [10]; 1.41 in [11]; -0.0883 in assay [13]; -0.773 in [14]. In addition, the composite z-score was -0.806 in assay [15]; -0.148 in [16]; -0.156 in assay [17]; -0.455 in [18]; -0.148 in [19]; -0.498 in assay [20]. In addition, the z-score is 0.286 (inactive) in assay [4] and -0.565 in [12].
Regarding `O=C1OCCC=C[C@H]2OC34C=CCN(c5ccc(Cl)cc5)C(=O)[C@H]3N(CCCCCCO)C(=O)[C@@H]4C12` (stereo not given in full), the composite z-score in assay [1] is 1.12; in assay [2] it was -0.0366; in [3], 0.499; in assay [5], -0.744; in [6], -0.359; in assay [7], -1.23. Further, the composite z-score in [8] is -0.509; in assay [9], -0.712; in assay [10], -0.279; in assay [11], -0.344; in [13] it was -1.25; in [14] it was -0.869. Besides, the composite z-score in [15] is -0.593; in assay [16], -0.152; in assay [17], -0.109; in [18], 0.0422; in assay [19] it was -0.307; in assay [20] it was -1.35. The z-score in assay [4] is 0.189 (inactive); in assay [12], -0.476.
For `NC(=O)[C@H]1[C@@H]2C(=O)O[C@@H](c3ccccc3)[C@@H](c3ccccc3)N2[C@@H](c2ccc(O)cc2)[C@]12C(=O)Nc1ccc(C#CC3=CCCCC3)cc12`, the composite z-score in assay [1] was -0.165; in [2], -0.157; in [3], 0.724; in [5], 0.0647; in assay [6], -0.229; in assay [7], -0.433. Further, the composite z-score in assay [8] is -0.0656; in assay [9], -0.0761; in [10], 0.0756; in [11], 1.42; in assay [13] it was -0.443; in assay [14] it was 0.0791. For the same compound, the composite z-score in assay [15] is -0.413; in assay [16], -0.0792; in assay [17] it was -0.279; in [18], -0.185; in assay [19] it was 0.731; in [20], 1.02. Further, the z-score in assay [4] is -1.67 (inactive); in assay [12], -1.49.
Turning to `COc1ccc(C#Cc2ccc3c(c2)[C@]2(C(=O)N3)[C@H](C(=O)Nc3nc4ccccc4s3)[C@H]3C(=O)O[C@H](c4ccccc4)[C@H](c4ccccc4)N3[C@@H]2c2ccccc2OCCO)cc1`, the composite z-score in assay [1] was 0.465; in [2], 0.243; in [3] it was -0.125; in [5], 0.463; in assay [6], 0.933; in assay [7], 0.19. Also, the composite z-score in assay [8] was 0.821; in assay [9] it was 0.47; in [10], 0.648; in assay [11] it was 1.18; in [13] it was 0.282; in assay [14], 1.55. For the same compound, the composite z-score was 0.436 in assay [15]; -0.0685 in [16]; -0.282 in assay [17]; -0.273 in assay [18]; 0.471 in [19]; 1.02 in assay [20]. The z-score in assay [4] is 0.17 (inactive); in assay [12] it was -1.67.
Regarding `Cc1ccc(F)cc1S(=O)(=O)N[C@@H]1CCN(Cc2cccc3[nH]ccc23)C1`, the composite z-score was 0.245 in [1]; -0.374 in [2]; -0.518 in [3]; 0.67 in assay [5]; 0.67 in assay [6]; 0.719 in [7]. Besides, the composite z-score in assay [8] is 1.36; in assay [9], 0.236; in assay [10] it was 0.741; in assay [11], -0.0347; in [13], 0.682; in [14], -0.517. Also, the composite z-score in assay [15] was -1.03; in assay [16], -0.0685; in [17] it was -0.153; in assay [18], -0.492; in assay [19], 0.852; in assay [20], 0.111. For the same compound, the z-score is -0.44 (inactive) in assay [4] and -1.57 in assay [12].
`COCCOC(=O)N1C(=O)[C@@]2(c3cc(C#CCCO)ccc31)[C@H](c1ccccc1OCCO)N1[C@H](c3ccccc3)[C@H](c3ccccc3)OC(=O)[C@H]1[C@@H]2C(=O)N1CCCCCCC1`: the composite z-score came out at 1.69 in assay [1]; 2.28 in assay [2]; 1.36 in assay [3]; 0.743 in assay [5]; 1.08 in assay [6]; 0.965 in assay [7]. Besides, the composite z-score in [8] worked out at 1.53; in assay [9], 1.31; in assay [10] it was 1.6; in [11], 1.4; in assay [13], 0.994; in assay [14], 2.58. For the same compound, the composite z-score in assay [15] was found to be 1.09; in [16] it was 0.495; in assay [17], 1.94; in [18], 2.8; in [19] it was 3.04; in [20], 2.2. Also, the z-score is -0.532 (inactive) in assay [4] and -2.25 in assay [12].
